# Assay outcomes (PubChem)
# In the library only some 11% were active in any assay of this set; here they are far more common.
# HADH2 inh – blocks human hydroxyacyl-CoA dehydrogenase type II; AID 886; 3.4% of 73,000 active; recombinant HADH2, NADH fluorescence, beta-hydroxybutyryl-CoA; Q99714; Potency, µM (highest dose often 57.1 µM), for the others: top-dose activity change, negative = inhibition, usual class: inhibitors; further: nearly all actives have a fitted effect of over 60% in size
# Target sequence (Q99714 whole entry, looked up, one chain of several): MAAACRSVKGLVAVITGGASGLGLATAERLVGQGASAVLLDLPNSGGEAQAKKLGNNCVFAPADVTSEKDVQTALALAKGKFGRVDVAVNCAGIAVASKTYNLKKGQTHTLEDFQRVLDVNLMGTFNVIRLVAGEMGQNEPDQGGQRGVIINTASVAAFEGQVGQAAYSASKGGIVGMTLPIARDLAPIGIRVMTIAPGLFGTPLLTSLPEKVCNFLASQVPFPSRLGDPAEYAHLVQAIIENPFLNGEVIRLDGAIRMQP
#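 Read-out: 360 nm excitation, 450 nm emission, kinetic over 4 min. Conditions: His-tagged human HADH2 20 nM, pH 9.0 Tris with Tween-20, 1 mM NAD+, 90 uM beta-hydroxybutyryl-CoA.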
# HSD17B inh – inhibitors of human HSD17B10 dehydrogenase; Q99714; recombinant HSD17B10, NADH fluorescence kinetic; Potency, µM (series often up to 57.1 µM), for inactives: top-dose activity change, negative = inhibition, hits mostly inhibitors; 7.6% of 75,000 active; AID 893;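 further: the protocol describes HADH2 (HSD17B10) and not the HSD17B4 of the title; nearly all actives have a fitted effect of over 70% in size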
#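 Activity followed as NADH fluorescence increase (ex 360, em 450 nm) every 30 seconds for 4 min, using final 90 uM beta-hydroxybutyryl CoA and 1 mM NAD+. Recombinant His-tagged enzyme, 20 nM, pH 9.0 Tris buffer, 15 min compound preincubation.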
# PK Bst – pyruvate kinase (B. stearothermophilus) modulation. purified pyruvate kinase, luminescence ATP production; ribose 5-phosphate activator present at AC10. Potency, µM. AID 361. 1.2% of 51,000 active; in the data active means potency below about 11 µM; inconclusive means mostly about 12 µM to 25 µM;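 the screen sought inhibitors and activators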;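 further: scaled between full activation by ribose 5 phosphate and full inhibition by luteolin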
# ERK AVP block – inhibitors of vasopressin-stimulated ERK signaling pathway; HEK293-V1b, vasopressin-stimulated pERK AlphaScreen; 0.99% of 72,000 active; Potency, µM (top dose mostly 57.5 µM), inactives show at the top dose activity, negative = inhibition, actives largely listed as inhibitors; AID 995; further: nearly all actives have a fitted effect of over 55% in size
#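 Phosphorylated ERK1/2 detected via AlphaScreen bead proximity in lysates of V1b-expressing HEK293 cells given 25 nM vasopressin for 5 min after 30 min compound exposure (37 °C). AC50 from Hill equation; basal DMSO 0%, vasopressin 100%.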
# ALOX15 inhib – inhibitors of human 15-lipoxygenase (ALOX15). P16050. purified 15hLO-1, xylenol orange hydroperoxide absorbance. Potency, µM (top dose mostly 57.1 µM), without a hit: at the highest dose activity change, negative = inhibition, hits mostly inhibitors. 1.4% of 74,000 active; further: nearly all actives have a fitted effect of over 55% in size
#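 Purified human 15hLO-1 (40 nM final) in 25 mM Hepes pH 7.5, 0.01% Triton X-100 was preincubated with compound 15 min at room temperature, then reacted 6 min with 50 uM arachidonic acid; hydroperoxide detected by Fe-XO, 573/405 nm absorbance ratio.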
# Luciferase inh – firefly luciferase inhibition; P08659; purified firefly luciferase, luminescence, 8 min; Potency, µM (titrated, usually from 57.1 µM), inactives show at the top dose activity change, negative = inhibition, most hits filed as inhibitors; 2.2% of 72,000 active; further: nearly all actives have a fitted effect of over 40% in size
#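 Luminescence read-out after 8 min at room temperature; enzyme reaction used luciferin plus 10 uM ATP (linear range) in imidazole buffer pH 7.2 with KCl, MgCl2, Tween 20 and BSA. Each sample was run as a titration.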
# * hit, by the source's call; i = inactive; ? = inconclusive; / = no result given; [ ] = remark or other dose. Unless noted, the call rests on the fitted dose curve; in most records, active means well fitted curve in the direction sought with a large enough effect; inconclusive means small, poorly fitted or top-dose-only effect, or another doubt; inactive means no such curve, though single readings can be large; an effect the other way counts as inactive or inconclusive. Unless noted, on the % scale 0 is the no-effect control and ±100 the full control effect; potency means the concentration at half of the fitted maximal effect.
SMILES,HADH2 inh,HSD17B inh,PK Bst,ERK AVP block,ALOX15 inhib,Luciferase inh
N#Cc1nc(-c2ccc(OCc3ccccc3)cc2)oc1NCc1ccco1,?,32µM*,/,-20%,-9%,-4%
COc1ccccc1CNc1ccnc(-c2ccccc2CN(C)C)n1,3%,-7%,/,-4%,19%,0%[2.29 µM]
CCOC(=O)N1CCN(C(=O)CCn2nc(-c3ccccc3)ccc2=O)CC1,4%,32µM*,>57,-25%,-3%,1%
CCN1CCC[C@@H]1CNC(=O)c1c(OC)ccc(I)c1O,10%,/,/,/,/,0%
Cc1cc2c(c(=O)n1Cc1cccnc1)C(Cc1ccccc1)C(C#N)=C(N)O2 (stereo not given),25µM*,25µM*,>57,-20%,6%,-5%
COc1ccc(OC)c(CN2CCN(C(=O)c3cccc4ccccc34)CC2)c1,-2%,-3%,7.4*,-14%,-4%,3%
NC(N)=N/N=C\c1ccc(O)c(C(=O)O)c1,-26%[11.4 µM],?,/,33%[11.5 µM],2%[11.4 µM],5%[11.4 µM]
CCOC(=O)C1CCN(CC(=O)Nc2c(C(=O)OC)[nH]c3ccc(Cl)cc23)CC1,-1%,?,>57,25µM*,-6%,0%
Cc1ccc(NC(=O)c2oc3ccc(S(=O)(=O)N4CCOCC4)cc3c2C)cc1C,5%,25µM*,>57,7%,-1%,-1%
Cc1cccn2c(=O)c3cc(C#N)c(=NC(=O)c4ccc5c(c4)OCO5)n(CC(C)C)c3nc12,10%,-29%,>57,2%,2%,-2%
CC(=NC1CCCC1)c1c(C)[nH]n(-c2nc3ccccc3s2)c1=O,/,/,i,/,/,13µM*
Cn1c2ccccc2c2ncn(CCC3=CCCCC3)c(=O)c21,19%,32µM*,/,-13%,-7%,-15%
COc1cc2cc(CN(C(=O)NC3CCCCC3)C3CCCC3)c(=O)[nH]c2cc1OC,-15%,25µM*,>57,-10%,0%,-1%
O=c1c(-c2ccc(Cl)cc2)coc2c(CN3CCOCC3)c(O)ccc12,16%,32µM*,/,11%,-7%,-1%
CC(C)=CCCC(C)CCO (stereo not given),-4%,-4%,/,16%,7.9µM*,/
CCOC(=O)N1CCC(NC(=O)C(NC(=O)C2CCCCC2)C(C)C)CC1 (stereo not given),7%,11%,>57,25%,9%,1%
Cn1cccc1C(=O)N1CCC2(CC1)CN(Cc1cc(C(F)(F)F)cc(C(F)(F)F)c1)C2,4%,-2%,/,-20%,2%,2%[11.4 µM]
N#Cc1nc(-c2ccccc2F)oc1NCc1cccc2c1OCO2,6%,13µM*,>57,?,-23%,0%
N#CCCn1c(=O)c(-c2ccc(Cl)cc2)nc2cnc(Oc3cccc(Cl)c3)nc21,3%,?,/,2%,5%,1%[11.4 µM]
CCOc1ccc2[nH]c(=O)c(C(c3nnnn3C3CCCCC3)N3CCN(C)CC3)cc2c1 (stereo not given),8%,?,>57,-10%,16%,0%
CCN(CCO)CCCC(C)Nc1ccnc2cc(Cl)ccc12 (stereo not given),/,-7%,/,8%,3%,/
O=C(Cc1ccccc1)N1CCC(c2nc(-c3ccc(F)cc3)no2)CC1,7%,8%,>57,20µM*,?,7%
Cn1c(C(=O)NCC2CCCO2)cc2c(=O)n3ccccc3nc21 (stereo not given),25µM*,10µM*,i,8%,-1%,1%
CCNc1ncc2nc(-c3ccc(Cl)cc3)c(=O)n(-c3ccccc3)c2n1,138%,13µM*,/,-30%,-5%,1%[11.4 µM]
O=C(COc1nnc2ccccn12)N1CCN(S(=O)(=O)c2ccccc2)CC1,56%,13µM*,>57,8%,14%,0%
O=C(CCSc1nc(-c2ccco2)cc(C(F)(F)F)n1)Nc1ccc2c(c1)OCO2,4%,5%,>57,-22%,-10%,6%
CCN1CCN(Cc2ccc(NC(=O)Nc3ccccc3Cl)cc2)CC1,5%,7%,/,-18%,-18%,16µM*
